Only some compounds are listed: those with a hit (about 1.8% of all), similar ones and a draw of the others.
Myeloid diff 2 – myeloid differentiation induction | actives 1% (n = 360,000) | ER-HoxA9 myeloid progenitors, lysozyme-GFP differentiation, flow cytometry | AID 624256 | calls only at 10 µM;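 active = normalized GFP-positive differentiation at or above the plate's own cutoff, the solvent-only control mean plus 3 SD; inconclusive = no clear call, values can overlap the other calls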;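 also: cells exposed to compound for four days before flow analysis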
NPR2 activator – GC-B (human) receptor activation; HEK293-GC-B cells, CNP EC30, cGMP TR-FRET; 0% at EC30 CNP, 100% saturating CNP; activation, % at 10 µM; actives 0.11% (n = 370,000);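 active = activation at 10 µM reaching about 35% in either raw or pattern-adjusted values, limit read from the data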
Target sequence (P20594 whole entry, looked up): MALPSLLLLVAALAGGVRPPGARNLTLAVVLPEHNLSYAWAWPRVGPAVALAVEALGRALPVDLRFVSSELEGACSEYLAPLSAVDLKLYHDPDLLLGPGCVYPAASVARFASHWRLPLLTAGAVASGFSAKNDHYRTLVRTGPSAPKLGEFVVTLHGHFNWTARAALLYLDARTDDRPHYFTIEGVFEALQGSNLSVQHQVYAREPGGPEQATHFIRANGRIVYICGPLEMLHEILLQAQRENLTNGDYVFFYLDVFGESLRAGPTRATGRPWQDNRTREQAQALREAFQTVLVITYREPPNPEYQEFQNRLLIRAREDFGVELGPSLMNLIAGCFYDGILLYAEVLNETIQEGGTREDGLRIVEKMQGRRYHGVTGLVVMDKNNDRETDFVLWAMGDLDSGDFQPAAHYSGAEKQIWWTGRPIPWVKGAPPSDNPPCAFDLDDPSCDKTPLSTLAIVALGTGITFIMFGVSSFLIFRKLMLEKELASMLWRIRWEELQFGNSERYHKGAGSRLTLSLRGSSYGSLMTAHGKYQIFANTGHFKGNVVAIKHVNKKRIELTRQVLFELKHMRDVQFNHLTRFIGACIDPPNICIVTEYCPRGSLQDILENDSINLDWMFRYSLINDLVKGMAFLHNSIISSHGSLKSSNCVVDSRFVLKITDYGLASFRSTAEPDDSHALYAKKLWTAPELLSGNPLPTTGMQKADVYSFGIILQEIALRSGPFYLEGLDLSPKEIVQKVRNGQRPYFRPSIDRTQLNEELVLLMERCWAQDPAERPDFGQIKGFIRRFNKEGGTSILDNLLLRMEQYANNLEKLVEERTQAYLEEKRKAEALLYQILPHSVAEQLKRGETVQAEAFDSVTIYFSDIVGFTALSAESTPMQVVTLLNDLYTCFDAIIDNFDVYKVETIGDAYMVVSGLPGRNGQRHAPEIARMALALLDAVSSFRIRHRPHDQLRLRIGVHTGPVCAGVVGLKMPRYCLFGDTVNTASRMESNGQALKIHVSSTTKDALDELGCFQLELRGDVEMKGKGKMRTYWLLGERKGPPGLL
GC-A act – GC-A (human) enzyme activation | P16066 | activation, % at 10 µM | actives 0.14% (n = 370,000) | HEK293 GC-A cells, cGMP TR-FRET, EC30 ANP; 0% at EC30 ANP, 100% saturating ANP; in the data active = activation above about 40%
Granule exo inh – blocks lytic granule exocytosis; actives 0.66% (n = 360,000); AID 651702; inhibition, % at 10 µM; TALL-104 LAMP-1 surface exposure, flow cytometry; cells stimulated with thapsigargin and PMA;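 active = inhibition above about 55%, limit read from the data; inconclusive = no clear call, values can overlap the other calls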
Each line names hits and unclear results; the compound was inactive in the other large screens.

c1ccc(-n2cnnc2SCc2nc3ccccc3s2)cc1	Myeloid diff 2 active
COC(=O)Cn1cc(/C=C/c2cc[n+](C)cc2)c2ccccc21	Myeloid diff 2 active
Cn1c(C(=O)N2CCCC2)cc2c(=O)n(C)c3ccccc3c21	none
COCCN(CCOC)Cc1cc(=O)oc2cc(C)c(C)cc12	none
COc1ccc2c(c1)CC/C(=C\c1ccc(C)o1)C2=O	none (no result: Myeloid diff 2)
CCN(Cc1cccs1)c1ncnc2ccc(-c3ccc4c(c3)OCO4)cc12	none (no result: Myeloid diff 2, Granule exo inh)
CN1CCN(Cc2c(O)ccc3occ(C(=O)c4ccccc4)c23)CC1	none
CC1(C)NC(=O)N(CC(=O)Nc2nc(-c3ccc(F)cc3)cs2)C1=O	GC-A act 48
CC(NC(=O)C1CCCN1S(=O)(=O)c1cccc2cccnc12)c1ccccc1 (centres undefined)	none
CCOC(=O)c1ccc(NC(=O)COc2ccccc2CNCCc2ccccc2)cc1	Granule exo inh 69.4
Cn1nc(-c2ccc(Cl)cc2)c2cc(C(=O)NCCCN3CCCC3)sc21	Myeloid diff 2 active
Cc1cccc(NC(=O)c2sc3nc4c(c(-c5cccs5)c3c2N)CN(C)CC4)c1	Myeloid diff 2 active
O=C(N/N=C/c1ccco1)c1ccc(OCc2ccccc2)cc1	none
CCN(CC)CC(=O)Nc1ccc(-c2nc3cc(NC(=O)CN(CC)CC)ccc3o2)cc1	none
COc1ccc(Cl)cc1-c1cc(C(=O)NCc2ccc(F)cc2)[nH]n1	GC-A act 42.8
Cc1cccc(CN2C(=O)N/C(=C/c3ccc(C)s3)C2=O)c1	Myeloid diff 2 active
COc1ccc(C(C(=O)NC2CCCCC2)N(C(=O)c2ccco2)c2ccccc2OC)cc1 (centres undefined)	none
COc1ccc(OC)c(CN2CCN(C(=O)c3ccco3)CC2)c1	none
Cc1ccccc1Cn1cc(CN2[C@@H](Cc3ccccc3)COc3cc(Br)ccc3S2(=O)=O)nn1	none (no result: Myeloid diff 2, Granule exo inh)
COc1cccc(CC(=O)Nc2nc(-c3cc(OC)ccc3OC)cs2)c1	none
Cc1ccc(CN2CCCCC(NC(=O)C(C)(C)C)C2=O)cc1 (centres undefined)	none (no result: Myeloid diff 2, Granule exo inh)
COC(=O)C1=C(C)N(Cc2ccccc2)C(=NCCc2cccnc2)N[C@H]1c1ccccc1	none (no result: NPR2 activator, GC-A act)
CCOc1ccc(OCc2cccc(C(=O)N/N=C/c3cccnc3)c2)cc1	none
O=C(NCC1CCCO1)c1cc(S(=O)(=O)N2CCOCC2)ccc1Cl (centres undefined)	none
C=CCNC(=S)/N=c1/ccccn1CCC	Myeloid diff 2 active
CC(=O)c1cc2c(cc1C)CCCC2(C)C	none
CCOc1ccc(C(=O)CCC(=O)N2CCN(c3ccc(O)cc3)CC2)cc1	Myeloid diff 2 active
Cc1c(NC(=O)C2CCCN(S(=O)(=O)c3c(C(C)C)cc(C(C)C)cc3C(C)C)C2)c(=O)n(-c2ccccc2)n1C (centres undefined)	none (no result: Myeloid diff 2, Granule exo inh)
CCc1nnc(NC(=O)C(NS(=O)(=O)c2ccc3c(c2)OCCO3)C(C)C)s1 (centres undefined)	none
COc1ccc2c(/C=C/c3cc[n+](C)cc3)c[nH]c2c1	Myeloid diff 2 active
CC(C)(C)OC(=O)N1CCC(Cc2cc(-c3cccnc3)no2)(C(=O)O)CC1	Myeloid diff 2 active
COC(=O)c1ccc(Cn2nnc3c(=O)[nH]c(C4CCN(S(=O)(=O)c5ccc(F)cc5)CC4)nc32)cc1	none
CC(=O)C1=C(c2cccc([N+](=O)[O-])c2)N(C(C)=O)n2c(C)nnc2S1	Granule exo inh 56
N=C1S/C(=C\c2cccc3ccccc23)C(=O)N1c1ccc(F)cc1	Myeloid diff 2 active
Cc1ccccc1NC(=O)OC1CCC12CCCCC2 (centres undefined)	none (no result: Myeloid diff 2, Granule exo inh)
COc1cccc(/C(O)=C/c2nc3ccc(C(=O)NCCc4cccc(C)c4)cc3[nH]c2=O)c1	Myeloid diff 2 active
O=C1C2C3C=CC(O3)C2C(=O)N1CC(O)c1ccccc1 (centres undefined)	Granule exo inh 63
c1ccc(C2(CN3CCNC[C@@H]3CC3CCCCC3)CC2)cc1	none
CC(C)(C)c1ccc(Cn2nnc3c(=O)[nH]c(C4CCCN(C(=O)c5cccs5)C4)nc32)cc1 (centres undefined)	none
CC(C)(C)OC(=O)N1CC=C2C(C#N)=C(N)C(C#N)(C#N)[C@H](c3cccnc3)[C@H]2C1	GC-A act 48
O=S(=O)(c1ccccc1)N1CCN(c2cc(-c3ccccc3)nc3ncnn23)CC1	Myeloid diff 2 active
CCCCNC(=O)c1onc(CSc2ccc(OC)cc2)c1C(=O)O	none
COc1ccc(-c2csc(NC(C)=O)n2)cc1OC	none
Cc1noc(/C=C/c2ccco2)c1S(=O)(=O)N1CCC(C(=O)NC(C)c2ccccc2)CC1 (centres undefined)	Myeloid diff 2 active
O=C(NCc1cccs1)C1CCCN(S(=O)(=O)c2ccccc2)C1 (centres undefined)	none (no result: Myeloid diff 2, Granule exo inh)
O=[N+]([O-])c1ccc(O)c(/C=N/n2c(-c3ccccc3)n[nH]c2=S)c1	none
O=S(=O)(Oc1ccccc1)c1ccc(Cl)c(Cl)c1	none
Cc1ccc(S(=O)(=O)N2CCCN(c3nc4cc(C)ccc4cc3C#N)CC2)cc1	Myeloid diff 2 active
c1ccc(-c2c[n+]3c(n2-c2ccccc2)CCC3)cc1	Myeloid diff 2 active
COc1ccc(-n2c(SCC(=O)Nc3ccc4c(c3)OCO4)nc3ccccc3c2=O)cc1	Myeloid diff 2 active
COc1ccc(NC(=O)c2cc(-c3cc(Cl)ccc3OC)n[nH]2)cc1OC	NPR2 activator 53.0, GC-A act 44.9
CCOC(=O)Cn1c(-c2ccccc2)cc(SC)c(C#N)c1=O	Granule exo inh 61.3 (no result: Myeloid diff 2)
Cc1ccc2[nH]cc(/C=C/c3cc[n+](C)cc3)c2c1	Myeloid diff 2 inconclusive
CCOC(=O)c1c(NC(=O)c2ccccc2N(C)S(=O)(=O)c2ccccc2)sc2c1CCCC2	none (no result: Myeloid diff 2)
CN1CCN(C(=O)CSc2nc(-c3cccs3)ccc2C#N)CC1	Myeloid diff 2 active
